Assay outcomes from PubChem BioAssay.
AmpC detergent: AmpC beta-lactamase inhibition with detergent present; P00811; Potency, µM (doses to about 114 µM), hits mostly inhibitors; 370,000 compounds, 0.041% hits; AmpC hydrolysis of nitrocefin, absorbance 480 nm, 0.01% Triton; note: nearly all actives have a fitted effect of over 25% in size
Target sequence (P00811 whole entry, looked up): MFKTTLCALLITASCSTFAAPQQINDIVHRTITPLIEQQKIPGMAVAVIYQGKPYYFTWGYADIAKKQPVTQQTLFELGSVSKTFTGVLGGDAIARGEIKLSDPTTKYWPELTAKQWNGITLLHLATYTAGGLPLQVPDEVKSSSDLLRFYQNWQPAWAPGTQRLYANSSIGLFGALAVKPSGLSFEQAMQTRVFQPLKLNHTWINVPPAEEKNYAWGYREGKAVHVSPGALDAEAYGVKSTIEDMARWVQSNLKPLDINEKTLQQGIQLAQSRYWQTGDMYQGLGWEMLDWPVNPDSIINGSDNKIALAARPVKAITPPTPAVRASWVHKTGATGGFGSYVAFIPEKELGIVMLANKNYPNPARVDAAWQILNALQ
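20 mM phosphate pH 7.0 + 0.01% (detergent screen) or 0.0001% Triton X-100; 5.3 nM AmpC reagent; cpd preinc 15 min RT; nitrocefin (800 uM stock) to start; A480 q20 s × 4 min; Activity was normalised to no-enzyme and no-compound control wells.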
Cycloheximide cs: counter-screen hit for Shiga toxin inhibitors, cycloheximide | max response, % | 300,000 compounds, 12% hits | cell reporter, cycloheximide protein synthesis inhibition counterscreen | AID 2314; in the data active = max response mostly above about 13%, no sharp cut-off; inactive = mostly below about 14%; note: read at 38.3 µM for the half of the compounds with a filed dose
AmpC inh no detg: AmpC beta-lactamase inhibition without detergent; 330,000 compounds, 0.52% hits; P00811; Potency, µM (doses to about 57.1 µM), most hits filed as inhibitors; AID 485341; AmpC nitrocefin hydrolysis, absorbance 480 nm, 0.0001% Triton; note: nearly all actives have a fitted effect of over 20% in size
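AmpC (5.3 nM in the dispensed reagent) in 20 mM phosphate pH 7.0 with 0.01% (detergent screen) or 0.0001% Triton X-100 was preincubated with compounds for 15 min at room temperature. Nitrocefin was then added from an 800 uM solution, and hydrolysis was followed at 480 nm.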
SARS PLpro yeast: inhibitors of SARS-CoV papain-like protease in yeast; S. cerevisiae expressing SARS-CoV PLpro, growth rescue; Potency, µM (titrated, usually from 32.9 µM), hits mostly activators; 330,000 compounds, 0.19% hits; AID 485353; calls by dose curve; note: nearly all actives have a fitted effect of over 55% in size
Shiga inhibitor: inhibitors of Shiga toxin in Vero cells | Vero cells, Shiga toxin protein synthesis inhibition reporter | inhibition, % at 38.7 µM | 290,000 compounds, 9.2% hits | AID 2315; in the data active = inhibition mostly above about 28%, no sharp cut-off; inactive = mostly below about 43%
AMA1-RON2 inh: disrupts binding of P. falciparum AMA1 to RON2 | Potency, µM (titrated, usually from 58.2 µM), actives largely listed as inhibitors | AlphaScreen AMA1-biotinylated RON2 peptide binding | 360,000 compounds, 0.2% hits; note: nearly all actives have a fitted effect of over 45% in size
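AMA1 (3D7) with his tag at 25 nM final met compounds first, then biotinylated RON2 peptide at 25 nM; detection used donor plus acceptor beads, 10 µg/mL apiece, read by AlphaScreen after 30 min at room temperature.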
Each line names hits and unclear results; the compound was inactive in the other large screens. The full list was thinned out, with hits kept by preference. Unless noted, calls come from the whole dose curve; as a rule, active = well fitted curve in the direction sought with a large enough effect; inconclusive = small, poorly fitted or top-dose-only effect, or another doubt; inactive = no such curve, though single readings can be large; an effect the other way counts as inactive or inconclusive.

CCOc1ccc(NC(=O)CN(C)C(=O)C2CCCC2)cc1OCC	none
COc1ccc(-c2noc(=O)[nH]2)cc1	AmpC detergent inconclusive
Cc1cc2cc(CN3C(=O)c4ccccc4C3=O)ccc2[nH]1	none
O=C1CC(c2ccco2)Sc2nc3ccccc3n21 (stereo not given)	Cycloheximide cs 36, Shiga inhibitor 82
CN(CCC1CCCCO1)C(=O)c1cc(COc2ccc(F)cc2F)on1 (stereo not given)	Cycloheximide cs 21
O=C(O)c1cccc(NC(=O)c2ccccc2NC(=O)c2cccs2)c1	none (no result: AmpC detergent, Cycloheximide cs, AmpC inh no detg, SARS PLpro yeast, Shiga inhibitor)
O=C(c1cccs1)c1cn(CC(=O)N2CCc3ccccc3C2)c2ccccc12	Cycloheximide cs 48
COc1ccc(O)c(-c2cc(-c3ccccc3Cl)[nH]n2)c1	AmpC detergent inconclusive, Cycloheximide cs 26, Shiga inhibitor 33
CC(=O)Nc1ccc(-c2ccnc3c2CC(C(=O)Nc2ccc(C(C)C)cc2)O3)cc1 (stereo not given)	none (no result: AmpC detergent, Cycloheximide cs, AmpC inh no detg, SARS PLpro yeast, Shiga inhibitor)
Cc1ccc(NC(=O)c2c3c(nc4ccccc24)CCC3)cc1S(=O)(=O)N(C)C	Cycloheximide cs 37, Shiga inhibitor 50
CC(NC(=O)CNC(=O)c1sc2ccccc2c1Cl)c1cccnc1 (stereo not given)	none
CCOC(=O)/C=C1/SCC(=O)N1CC(=O)c1ccc[nH]1	none (no result: AmpC detergent, Cycloheximide cs, AmpC inh no detg, SARS PLpro yeast, Shiga inhibitor)
COc1ccc(C(=O)c2cc3cccc(OC)c3o2)cc1	Cycloheximide cs 40.5, Shiga inhibitor 98.3
Cc1cccc(C(=O)Nc2cccc(NC(=O)c3ccccc3)c2)c1	AmpC inh no detg 22.4µM
COc1ccc(S(=O)(=O)NCCc2nnc3ccc(SCC(=O)Nc4ccccc4C)nn23)cc1	none (no result: Cycloheximide cs, AmpC inh no detg, SARS PLpro yeast, Shiga inhibitor, AMA1-RON2 inh)
O=C(NCCN1CCOCC1)c1ccc(-c2ccccc2)cc1	Cycloheximide cs 25
Cc1ccc(S(=O)(=O)[N-]c2nc3ccccc3nc2-n2cc[n+](CCC(C)C)c2)cc1	none
Cc1nnc(SCC(=O)N2CCC(c3noc4ccc(F)cc34)CC2)s1	none
c1cnc2c(SCc3ccc(-c4nnco4)cc3)cccc2c1	Cycloheximide cs 38.6, Shiga inhibitor 67.9
Cc1ccc(SCc2ccc(C(=O)N3CCCC3)cc2)cc1	Cycloheximide cs 39, Shiga inhibitor 96
CCOC(=O)CCSc1nc(C)c2ccccc2n1	Cycloheximide cs 18.3, Shiga inhibitor 57.4
C=CCN(CC=C)C(=O)c1ccc2nc(Cc3ccc(OC)c(OC)c3)oc2c1	Cycloheximide cs 17
C[C@H]1CN([C@@H](C)CO)S(=O)(=O)c2ccc(Br)cc2O[C@H]1CN(C)C(=O)Cc1ccccn1	none (no result: AmpC detergent, Cycloheximide cs, AmpC inh no detg, SARS PLpro yeast, Shiga inhibitor)
O=C(CC1S/C(=N/N=C/c2c[nH]c3ccc(OCc4ccccc4)cc23)NC1=O)Nc1ccccc1 (stereo not given)	AmpC detergent inconclusive, AmpC inh no detg 5µM
COc1cc(SC)ccc1C(=O)Nc1nc(C)cc(C)n1	none
Cc1cc(/C=N/NC(=O)C(=O)NCc2ccccn2)c(C)n1-c1ccccc1	Cycloheximide cs 28, Shiga inhibitor 46
CCOCCCn1c(SC(C(=O)Nc2cc(C)ccc2C)c2ccccc2)nnc1-c1ccc(Cl)cc1 (stereo not given)	none
COc1cccc(NC(=O)CCCN2C(=O)C3CC=CCC3C2=O)c1 (stereo not given)	AmpC detergent inconclusive
C=CCn1c(SCC(=O)Nc2cccnc2Cl)nnc1-c1ccc(Cl)cc1	none
O=C(NCC1CCCCC1)c1ccc([N+](=O)[O-])cc1	AmpC detergent inconclusive
COCc1cc(=O)n2[nH]c(-c3ccc(C)cc3)cc2n1	Cycloheximide cs 37, Shiga inhibitor 72
CN(C)c1cccc(C(=O)OCC(=O)NCc2ccco2)c1	AmpC detergent inconclusive, Cycloheximide cs 19
COc1cc(C=O)ccc1OCCOCCOc1cc(C)ccc1Cl	none
Cc1nc2ccccc2c(=O)n1/N=C/c1ccc(OC(F)F)cc1	none
COc1ccc(C(=O)COC(=O)c2ccn(C)n2)cc1	Cycloheximide cs 42.4, Shiga inhibitor 104.3
CNC(=O)c1csc(-c2ccncc2)n1	none
COC1=CC(=O)OC(c2ccco2)C1 (stereo not given)	none (no result: AmpC detergent, Cycloheximide cs, AmpC inh no detg, SARS PLpro yeast, Shiga inhibitor)
CCOC(=O)c1c(O)c2ccccc2oc1=O	AmpC inh no detg inconclusive
CCOc1ccc(OCCSc2nc3ccccc3c(=O)[nH]2)cc1	none
